# Assay results reported in ChEMBL document CHEMBL2218924, “A broad activity screen in support of a chemogenomic map for kinase signalling research and drug discovery” (Biochem J, 2013).
# What was measured:
# [1] = target: Rho-associated protein kinase 2 (Homo sapiens) (UniProt O75116); settings: at 1 µM
# [2] = target: Rho-associated protein kinase 2 (Homo sapiens) (UniProt O75116); settings: at 10 µM
# [3] = target: Proto-oncogene tyrosine-protein kinase receptor Ret (Homo sapiens) (UniProt P07949); settings: at 1 µM
# [4] = target: Proto-oncogene tyrosine-protein kinase receptor Ret (Homo sapiens) (UniProt P07949); settings: at 10 µM
# [5] = target: Macrophage-stimulating protein receptor (Homo sapiens) (UniProt Q04912); settings: at 1 µM
# [6] = target: Macrophage-stimulating protein receptor (Homo sapiens) (UniProt Q04912); settings: at 10 µM
# [7] = target: T1, Tyrosine-protein kinase receptor TYRO3 (Homo sapiens) (UniProt Q06418); settings: at 1 µM
# T1 sequence (whole entry): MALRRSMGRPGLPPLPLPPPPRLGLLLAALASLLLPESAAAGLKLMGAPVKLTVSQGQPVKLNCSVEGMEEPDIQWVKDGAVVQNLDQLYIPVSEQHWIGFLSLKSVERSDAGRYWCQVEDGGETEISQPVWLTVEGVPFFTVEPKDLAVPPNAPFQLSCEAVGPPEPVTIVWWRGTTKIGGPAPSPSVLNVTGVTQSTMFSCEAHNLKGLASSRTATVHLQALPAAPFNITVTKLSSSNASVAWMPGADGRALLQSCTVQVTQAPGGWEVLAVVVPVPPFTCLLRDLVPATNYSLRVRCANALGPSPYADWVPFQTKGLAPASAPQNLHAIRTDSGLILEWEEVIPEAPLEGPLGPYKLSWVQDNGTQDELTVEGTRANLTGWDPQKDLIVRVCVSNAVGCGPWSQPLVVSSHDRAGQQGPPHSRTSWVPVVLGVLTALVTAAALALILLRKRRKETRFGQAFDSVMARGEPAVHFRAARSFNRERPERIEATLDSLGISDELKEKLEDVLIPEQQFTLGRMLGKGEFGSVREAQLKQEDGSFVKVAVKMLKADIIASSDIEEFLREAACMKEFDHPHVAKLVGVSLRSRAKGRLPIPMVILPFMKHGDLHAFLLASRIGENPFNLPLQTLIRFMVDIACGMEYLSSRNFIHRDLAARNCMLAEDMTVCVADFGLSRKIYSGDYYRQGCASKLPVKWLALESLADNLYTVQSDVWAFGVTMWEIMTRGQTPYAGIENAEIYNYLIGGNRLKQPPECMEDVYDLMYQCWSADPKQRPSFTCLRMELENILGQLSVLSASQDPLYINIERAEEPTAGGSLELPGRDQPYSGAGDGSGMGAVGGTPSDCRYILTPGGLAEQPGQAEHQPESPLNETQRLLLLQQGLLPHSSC
# [8] = target: T1, Tyrosine-protein kinase receptor TYRO3 (Homo sapiens); settings: at 10 µM
# [9] = target: Proto-oncogene tyrosine-protein kinase ROS (Homo sapiens) (UniProt P08922); settings: at 1 µM
# [10] = target: Proto-oncogene tyrosine-protein kinase ROS (Homo sapiens) (UniProt P08922); settings: at 10 µM
# Sequence of Proto-oncogene tyrosine-protein kinase receptor Ret (Homo sapiens) (P07949 whole entry): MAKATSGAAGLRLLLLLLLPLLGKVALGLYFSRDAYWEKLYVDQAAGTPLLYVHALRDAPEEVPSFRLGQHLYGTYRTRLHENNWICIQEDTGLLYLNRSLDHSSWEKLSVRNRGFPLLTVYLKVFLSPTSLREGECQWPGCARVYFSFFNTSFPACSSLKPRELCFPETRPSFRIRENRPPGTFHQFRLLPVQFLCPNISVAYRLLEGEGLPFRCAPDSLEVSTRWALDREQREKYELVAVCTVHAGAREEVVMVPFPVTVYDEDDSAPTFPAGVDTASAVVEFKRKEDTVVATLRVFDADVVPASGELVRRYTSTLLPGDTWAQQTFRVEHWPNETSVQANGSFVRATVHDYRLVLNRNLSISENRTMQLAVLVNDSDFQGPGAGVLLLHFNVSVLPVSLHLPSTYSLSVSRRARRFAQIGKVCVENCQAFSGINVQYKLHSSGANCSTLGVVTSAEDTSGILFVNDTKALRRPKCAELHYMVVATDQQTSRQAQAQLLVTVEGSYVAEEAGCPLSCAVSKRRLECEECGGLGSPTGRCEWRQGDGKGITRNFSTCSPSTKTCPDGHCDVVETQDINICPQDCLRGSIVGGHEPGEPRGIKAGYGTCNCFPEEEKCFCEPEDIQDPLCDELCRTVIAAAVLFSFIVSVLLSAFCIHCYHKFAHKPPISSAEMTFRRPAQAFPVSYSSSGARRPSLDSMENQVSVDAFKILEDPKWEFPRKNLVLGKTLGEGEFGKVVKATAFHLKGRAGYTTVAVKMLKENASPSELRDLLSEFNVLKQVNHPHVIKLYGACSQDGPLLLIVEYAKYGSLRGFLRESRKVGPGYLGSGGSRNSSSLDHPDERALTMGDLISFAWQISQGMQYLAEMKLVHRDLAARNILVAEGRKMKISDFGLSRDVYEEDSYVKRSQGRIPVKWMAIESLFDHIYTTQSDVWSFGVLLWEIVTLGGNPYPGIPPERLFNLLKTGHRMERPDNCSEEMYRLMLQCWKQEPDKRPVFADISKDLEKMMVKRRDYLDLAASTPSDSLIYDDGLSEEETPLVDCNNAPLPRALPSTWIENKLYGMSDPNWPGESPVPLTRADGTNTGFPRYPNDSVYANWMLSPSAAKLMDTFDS
# Sequence of Proto-oncogene tyrosine-protein kinase ROS (Homo sapiens) (P08922 whole entry): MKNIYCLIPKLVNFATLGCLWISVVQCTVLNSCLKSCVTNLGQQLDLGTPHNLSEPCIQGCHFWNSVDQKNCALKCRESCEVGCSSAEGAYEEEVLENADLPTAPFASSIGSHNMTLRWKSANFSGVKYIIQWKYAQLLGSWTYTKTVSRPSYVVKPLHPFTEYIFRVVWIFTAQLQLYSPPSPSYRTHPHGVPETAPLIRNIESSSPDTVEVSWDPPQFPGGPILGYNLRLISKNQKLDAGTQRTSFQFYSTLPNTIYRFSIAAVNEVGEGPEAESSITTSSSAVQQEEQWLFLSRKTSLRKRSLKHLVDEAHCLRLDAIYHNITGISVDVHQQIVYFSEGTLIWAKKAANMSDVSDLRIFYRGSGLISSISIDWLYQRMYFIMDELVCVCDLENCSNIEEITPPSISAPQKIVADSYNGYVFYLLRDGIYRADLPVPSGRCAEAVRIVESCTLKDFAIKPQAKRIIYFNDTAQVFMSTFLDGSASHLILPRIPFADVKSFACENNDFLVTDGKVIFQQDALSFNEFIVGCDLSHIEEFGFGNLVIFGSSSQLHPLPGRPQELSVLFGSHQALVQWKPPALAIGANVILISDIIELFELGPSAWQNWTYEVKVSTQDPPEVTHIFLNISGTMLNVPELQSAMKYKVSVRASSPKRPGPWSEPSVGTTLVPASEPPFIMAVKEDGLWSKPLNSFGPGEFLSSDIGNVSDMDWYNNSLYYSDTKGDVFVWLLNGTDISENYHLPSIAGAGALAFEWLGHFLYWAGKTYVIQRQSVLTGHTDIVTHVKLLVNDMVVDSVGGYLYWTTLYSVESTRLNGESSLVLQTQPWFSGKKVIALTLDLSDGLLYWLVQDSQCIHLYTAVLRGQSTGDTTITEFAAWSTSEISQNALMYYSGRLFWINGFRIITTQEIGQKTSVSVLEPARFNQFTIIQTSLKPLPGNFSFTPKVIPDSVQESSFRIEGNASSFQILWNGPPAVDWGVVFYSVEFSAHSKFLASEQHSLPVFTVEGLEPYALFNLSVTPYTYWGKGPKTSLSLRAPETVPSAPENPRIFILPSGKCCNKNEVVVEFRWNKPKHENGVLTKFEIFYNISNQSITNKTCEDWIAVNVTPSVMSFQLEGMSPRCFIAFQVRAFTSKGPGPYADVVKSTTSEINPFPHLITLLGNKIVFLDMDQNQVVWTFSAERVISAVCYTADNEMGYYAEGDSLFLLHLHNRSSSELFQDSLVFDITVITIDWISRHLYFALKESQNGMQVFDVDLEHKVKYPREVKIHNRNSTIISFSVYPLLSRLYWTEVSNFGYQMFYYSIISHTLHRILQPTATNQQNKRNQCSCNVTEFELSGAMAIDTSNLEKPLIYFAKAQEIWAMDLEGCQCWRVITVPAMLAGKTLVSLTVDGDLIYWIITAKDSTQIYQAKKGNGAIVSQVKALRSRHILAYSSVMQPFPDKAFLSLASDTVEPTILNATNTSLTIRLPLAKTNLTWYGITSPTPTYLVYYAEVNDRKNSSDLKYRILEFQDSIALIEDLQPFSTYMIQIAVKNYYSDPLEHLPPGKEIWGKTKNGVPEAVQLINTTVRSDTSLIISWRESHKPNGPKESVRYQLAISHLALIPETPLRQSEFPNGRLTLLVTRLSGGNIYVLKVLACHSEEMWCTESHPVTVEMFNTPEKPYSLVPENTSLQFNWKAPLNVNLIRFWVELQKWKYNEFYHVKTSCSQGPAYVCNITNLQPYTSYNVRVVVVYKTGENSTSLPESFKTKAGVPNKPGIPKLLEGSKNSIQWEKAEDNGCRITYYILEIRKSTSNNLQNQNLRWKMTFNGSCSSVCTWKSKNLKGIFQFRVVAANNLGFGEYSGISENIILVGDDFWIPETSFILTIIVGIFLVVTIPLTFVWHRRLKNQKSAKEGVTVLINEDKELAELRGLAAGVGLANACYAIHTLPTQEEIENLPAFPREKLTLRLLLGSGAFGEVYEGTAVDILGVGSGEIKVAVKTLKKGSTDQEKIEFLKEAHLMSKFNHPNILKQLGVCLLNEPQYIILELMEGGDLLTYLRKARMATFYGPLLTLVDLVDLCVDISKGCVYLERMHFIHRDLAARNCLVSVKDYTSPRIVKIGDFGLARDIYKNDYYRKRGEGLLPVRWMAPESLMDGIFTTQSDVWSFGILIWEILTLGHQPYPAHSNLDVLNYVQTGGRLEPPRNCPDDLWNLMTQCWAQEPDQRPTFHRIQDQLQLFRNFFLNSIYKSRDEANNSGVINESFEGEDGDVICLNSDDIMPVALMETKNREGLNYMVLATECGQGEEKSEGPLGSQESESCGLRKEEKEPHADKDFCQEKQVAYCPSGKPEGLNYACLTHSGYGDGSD
# Sequence of Macrophage-stimulating protein receptor (Homo sapiens) (Q04912 25-304 limits assumed): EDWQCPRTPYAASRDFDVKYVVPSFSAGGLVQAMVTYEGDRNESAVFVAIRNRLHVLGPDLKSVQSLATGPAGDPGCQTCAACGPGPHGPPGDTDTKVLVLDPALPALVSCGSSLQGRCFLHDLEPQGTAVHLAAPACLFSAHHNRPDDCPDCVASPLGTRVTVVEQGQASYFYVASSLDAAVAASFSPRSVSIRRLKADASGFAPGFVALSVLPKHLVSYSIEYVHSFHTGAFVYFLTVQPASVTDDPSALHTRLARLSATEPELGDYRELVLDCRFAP
# Sequence of Macrophage-stimulating protein receptor (Homo sapiens) (Q04912 310-1400 limits assumed): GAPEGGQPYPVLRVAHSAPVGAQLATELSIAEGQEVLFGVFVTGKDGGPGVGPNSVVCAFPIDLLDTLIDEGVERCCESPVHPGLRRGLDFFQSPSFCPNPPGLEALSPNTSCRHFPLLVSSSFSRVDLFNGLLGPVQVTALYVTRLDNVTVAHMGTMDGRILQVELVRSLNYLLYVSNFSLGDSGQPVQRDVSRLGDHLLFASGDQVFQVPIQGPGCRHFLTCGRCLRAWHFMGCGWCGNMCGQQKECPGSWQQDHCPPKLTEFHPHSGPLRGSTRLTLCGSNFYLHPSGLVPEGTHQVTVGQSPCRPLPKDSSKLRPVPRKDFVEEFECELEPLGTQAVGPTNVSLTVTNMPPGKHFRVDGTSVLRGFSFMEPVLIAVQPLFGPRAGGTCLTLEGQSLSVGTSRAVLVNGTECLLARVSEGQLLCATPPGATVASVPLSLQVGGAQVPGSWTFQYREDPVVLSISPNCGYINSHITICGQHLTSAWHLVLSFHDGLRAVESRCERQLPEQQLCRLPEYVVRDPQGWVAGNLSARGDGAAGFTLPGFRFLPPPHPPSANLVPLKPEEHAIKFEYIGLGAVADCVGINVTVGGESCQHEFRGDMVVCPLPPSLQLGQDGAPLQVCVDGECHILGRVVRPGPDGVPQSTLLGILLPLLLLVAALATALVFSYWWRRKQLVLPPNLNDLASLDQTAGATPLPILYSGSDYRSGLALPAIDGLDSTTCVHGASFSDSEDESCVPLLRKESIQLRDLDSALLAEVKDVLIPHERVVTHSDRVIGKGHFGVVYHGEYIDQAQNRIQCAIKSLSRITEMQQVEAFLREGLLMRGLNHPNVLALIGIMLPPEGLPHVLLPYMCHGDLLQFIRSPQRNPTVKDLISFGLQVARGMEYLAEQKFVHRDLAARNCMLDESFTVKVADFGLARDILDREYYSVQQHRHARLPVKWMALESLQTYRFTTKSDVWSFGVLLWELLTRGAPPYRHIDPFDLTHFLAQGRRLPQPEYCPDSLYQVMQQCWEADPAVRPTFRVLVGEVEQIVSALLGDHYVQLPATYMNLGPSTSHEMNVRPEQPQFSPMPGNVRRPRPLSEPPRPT
smiles,measurement,setting,value
CSc1nc(-c2ccc(F)cc2)c(-c2ccnc(NC(C)c3ccccc3)c2)[nH]1 (stereo unspecified),residual activity,[1],101%
same,residual activity,[2],96%
same,residual activity,[3],66%
same,residual activity,[4],28%
same,residual activity,[5],98%
same,residual activity,[6],83%
same,residual activity,[7],100%
same,residual activity,[8],99%
Cn1sc(=O)n(Cc2ccccc2)c1=O,residual activity,[1],91%
same,residual activity,[2],83%
same,residual activity,[3],94%
same,residual activity,[4],94%
same,residual activity,[5],81%
same,residual activity,[6],75%
same,residual activity,[9],79%
same,residual activity,[10],80%
N#C/C(=C\c1ccc(O)c(O)c1)C(=O)NCc1ccccc1,residual activity,[1],103%
same,residual activity,[2],78%
Nc1ncnc2c1cnn2-c1ccccc1,residual activity,[1],92%
same,residual activity,[2],66%
same,residual activity,[3],101%
same,residual activity,[4],91%
same,residual activity,[6],80%
same,residual activity,[7],90%
same,residual activity,[8],93%
Nc1nc(Nc2ccc(S(N)(=O)=O)cc2)nn1C(=O)c1c(F)cccc1F,residual activity,[1],16%
same,residual activity,[2],3%
same,residual activity,[5],81%
same,residual activity,[6],33%
same,residual activity,[9],101%
same,residual activity,[10],82%
same,residual activity,[7],81%
same,residual activity,[8],28%
O=C(c1cc2cc(O)ccc2[nH]1)c1cc2cc(O)ccc2[nH]1,residual activity,[1],67%
same,residual activity,[2],24%
same,residual activity,[3],8%
same,residual activity,[4],0%
same,residual activity,[5],80%
same,residual activity,[6],33%
same,residual activity,[7],39%
same,residual activity,[8],2%
O=c1cc(N2CCOCC2)oc2c(-c3ccccc3)cccc12,residual activity,[1],100%
same,residual activity,[2],73%
same,residual activity,[5],64%
same,residual activity,[6],65%
Cn1c2ccccc2c2c3c(c4c5ccccc5n(CCC#N)c4c21)CNC3=O,residual activity,[1],43%
same,residual activity,[2],31%
same,residual activity,[3],-1%
same,residual activity,[4],1%
same,residual activity,[9],1%
same,residual activity,[10],3%
O=C1Cc2c([nH]c3ccc([N+](=O)[O-])cc23)-c2ccccc2N1,residual activity,[3],103%
same,residual activity,[4],79%
same,residual activity,[5],100%
same,residual activity,[6],108%
O=S(=O)(NCCNC/C=C/c1ccc(Br)cc1)c1cccc2cnccc12,residual activity,[4],82%
CN([C@@H](Cc1ccc(OS(=O)(=O)c2cccc3cnccc23)cc1)C(=O)N1CCN(c2ccccc2)CC1)S(=O)(=O)c1cccc2cnccc12,residual activity,[7],118%
N#Cc1c(NC(=O)c2cccc3ccccc23)sc2c1CCCC2,residual activity,[2],99%
same,residual activity,[5],74%
same,residual activity,[6],65%
same,residual activity,[9],93%
same,residual activity,[10],96%
same,residual activity,[8],92%
COc1ccc(-c2cnc3c(-c4ccsc4)cnn3c2)cc1,residual activity,[3],89%
same,residual activity,[4],99%
same,residual activity,[6],87%
same,residual activity,[7],95%
same,residual activity,[8],93%
O=C(O)/C=C/c1cc(Br)c(Br)c(Br)c1Br,residual activity,[3],103%
same,residual activity,[4],103%
same,residual activity,[5],56%
same,residual activity,[6],43%
same,residual activity,[9],108%
same,residual activity,[10],97%
same,residual activity,[7],98%
same,residual activity,[8],106%
Oc1cccc(-c2nc(N3CCOCC3)c3oc4ncccc4c3n2)c1,residual activity,[7],82%
same,residual activity,[8],93%
O=C1NC(=O)C(c2cn(CCCO)c3ncccc23)=C1c1cnccn1,residual activity,[3],82%
same,residual activity,[4],81%
same,residual activity,[5],66%
same,residual activity,[6],58%
COc1ccc(CNC(=O)Nc2ncc([N+](=O)[O-])s2)cc1,residual activity,[7],106%
same,residual activity,[8],108%
N#C/C(=C1/Nc2ccccc2S1)c1ccnc(NCCc2cccnc2)n1,residual activity,[3],63%
same,residual activity,[4],47%
same,residual activity,[5],84%
same,residual activity,[6],46%
same,residual activity,[7],97%
same,residual activity,[8],74%
CCN(CC)CCNC(=O)c1c(C)[nH]c(/C=C2\C(=O)Nc3ccc(Cl)cc32)c1C,residual activity,[3],-1%
same,residual activity,[4],-1%
same,residual activity,[6],40%
same,residual activity,[7],24%
same,residual activity,[8],-1%
CC(C)N(CCC(=O)c1ccc2ccccc2c1)Cc1ccccc1,residual activity,[2],82%
same,residual activity,[6],67%
same,residual activity,[7],84%
O=C1Cc2c([nH]c3ccc(Br)cc23)-c2ccccc2N1,residual activity,[4],72%
same,residual activity,[5],72%
same,residual activity,[6],77%
same,residual activity,[8],83%
COc1ccc(COc2ccc(Cc3cnc(N)nc3N)cc2OC)cc1,residual activity,[2],78%
same,residual activity,[6],62%
same,residual activity,[9],81%
O=C(Nc1nc2ccccc2n1CCN1CCOCC1)c1cccc([N+](=O)[O-])c1,residual activity,[3],88%
same,residual activity,[4],101%
CCOC(=O)c1c(C)[nH]c(/C=C2\C(=O)Nc3ccccc32)c1C,residual activity,[3],24%
same,residual activity,[4],14%
O=C1NC(=O)C(c2c[nH]c3ccccc23)=C1c1c[nH]c2ccccc12,residual activity,[3],79%
same,residual activity,[4],28%
same,residual activity,[6],70%
O=C1Nc2ccccc2/C1=C\c1c(Cl)[nH]c2ccccc12,residual activity,[2],81%
same,residual activity,[5],86%
same,residual activity,[8],67%
O=C(Nc1ccc(Cl)cc1)c1ccccc1NCc1ccncc1,residual activity,[3],53%
same,residual activity,[4],6%
O=C(c1ccccc1)c1ccc(N2CCOCC2)cc1O,residual activity,[2],90%
same,residual activity,[3],94%
same,residual activity,[4],100%
same,residual activity,[5],90%
same,residual activity,[6],99%
same,residual activity,[9],96%
same,residual activity,[10],98%
COc1ccc2c(c1)c(C1=C(c3c[nH]c4ccccc34)C(=O)NC1=O)cn2CCCN(C)C,residual activity,[3],75%
same,residual activity,[4],45%
same,residual activity,[5],77%
same,residual activity,[6],56%
same,residual activity,[7],79%
same,residual activity,[8],76%
Fc1ccc(-c2nc3n(c2-c2ccncc2)CCS3)cc1,residual activity,[3],98%
same,residual activity,[4],83%
O=c1cc(N2CCNCC2)oc2c(-c3ccccc3)cccc12,residual activity,[2],80%
same,residual activity,[5],76%
same,residual activity,[6],58%
same,residual activity,[9],97%
same,residual activity,[10],91%
same,residual activity,[7],94%
same,residual activity,[8],96%
CCCCc1c(-c2ccc(OC)cc2)[nH]c2nccnc12,residual activity,[1],79%
same,residual activity,[3],45%
same,residual activity,[4],63%
same,residual activity,[5],85%
same,residual activity,[6],103%
same,residual activity,[10],88%
same,residual activity,[7],107%
same,residual activity,[8],105%
COc1cc2c(cc1OC)-c1n[nH]c(Nc3cccc(F)c3)c1C2,residual activity,[3],64%
same,residual activity,[4],19%
same,residual activity,[6],68%
same,residual activity,[8],50%
O=C1NC(=O)C(c2cn(CCCn3ccnc3)c3ccccc23)=C1Nc1ccccc1,residual activity,[3],102%
same,residual activity,[4],70%
CN(C)S(=O)(=O)c1ccc2c(c1)/C(=C/c1cc3c([nH]1)CCCC3)C(=O)N2,residual activity,[1],99%
same,residual activity,[3],22%
same,residual activity,[4],37%
same,residual activity,[5],64%
same,residual activity,[6],83%
same,residual activity,[7],67%
same,residual activity,[8],69%
NC(=O)c1ccc(-c2nc(-c3ccc4c(c3)OCCO4)c(-c3ccccn3)[nH]2)cc1,residual activity,[5],94%
same,residual activity,[6],86%
Cc1cc(C)c(/C=C2\C(=O)Nc3ccccc32)[nH]1,residual activity,[2],80%
same,residual activity,[7],68%
same,residual activity,[8],62%
O=c1c(-c2ccc(F)cc2)c(-c2ccncc2)[nH]n1-c1ccc(Cl)cc1,residual activity,[4],55%
same,residual activity,[5],78%
same,residual activity,[6],80%
COc1cc2nccc(Oc3ccc(NC(=O)Nc4cc(C)on4)c(Cl)c3)c2cc1OC,residual activity,[3],0%
same,residual activity,[4],-1%
same,residual activity,[5],31%
same,residual activity,[6],3%
same,residual activity,[9],24%
same,residual activity,[10],16%
same,residual activity,[7],10%
same,residual activity,[8],8%
